Hit rate of the full screen: of about 340,000 compounds, about 1,200 (0.35%) were called active. The full list was thinned out, with actives kept by preference. Unmarked numbers belong to inactive results. Rule as the data show it: active = inhibition above about 52%; inactive = the rest.
Test: inhibition of PrP 5' UTR reporter expression (AID 488862); also: 0 = median of the neutral control wells
Settings: cell-based PrP 5' UTR mRNA reporter, plate reader; active compounds read high; concentration not given here

In order of rising inhibition:
1. Cc1ccc(C(=O)Nc2nc3ccc(Cl)cc3s2)o1  -73.3%
2. COc1ccc(C(=O)COC(=O)C(O)c2ccccc2)c(OC)c1 (configuration not stated)  -34.1%
3. O=c1c2ccccc2cnn1Cc1n[nH]c(=S)n1-c1ccccc1F  -33.3%
4. O=[N+]([O-])c1ccc(C=NN=Cc2ccc([N+](=O)[O-])cc2)cc1  -32.5%
5. CCOCCCNC(=O)C(=O)NCCCOCC  -28.8%
6. Cc1cc(C)c(SCCc2ccncc2)c(C)c1  -26.1%
7. O=C(CCc1ccccc1)NCCc1cccs1  -25.9%
8. CS(=O)(=O)N(CC(=O)N1CCCCCC1)c1cccc(Cl)c1Cl  -24.3%
9. CCN1CCN(c2nc(Nc3cc(OC)ccc3OC)nc(Nc3cc(OC)ccc3OC)n2)CC1  -23.7%
10. C/C(CC(=O)Nc1ccc(C)cc1C)=N\NC(=O)C(C)C  -21%
11. CC(C)CC(CC(C)C)=NNC(=O)c1ccc(CSc2nncn2C)cc1  -20.2%
12. COc1ccc(S(=O)(=O)Nc2ccc3oc(C)c(C(C)=O)c3c2)cc1  -20.1%
13. CCOC(=O)c1c(C)n(C)c2ccc(OC)c(NC(=O)CN3CCC4(CC3)OCCO4)c12  -19%
14. CC(=O)Nc1ccc(C(=O)OCC(=O)Nc2ccc([N+](=O)[O-])cc2C(F)(F)F)cc1  -18.6%
15. Cn1c(SCC(=O)NC2CCCCC2)nnc1-c1cc2ccccc2o1  -18.5%
16. O=C1Nc2cc(C(=O)N3CCN(c4ccc(F)cc4)CC3)ccc2NC1CSCc1cccc(F)c1 (configuration not stated)  -17.6%
17. O=C1/C(=C/c2ccc(F)cc2)SC(=S)N1CCCC(=O)N1CCCCC1CCO (configuration not stated)  -14.7%
18. Cc1ccc(Cc2cnc(N)s2)o1  -14.5%
19. Cc1ccsc1C(=O)OCC(=O)Nc1cccc(F)c1  -13.8%
20. O=C(C(=O)N1CCc2ccccc2C1)c1c[nH]c2ccccc12  -13.2%
21. COc1cc(OC)cc(C(=O)N[C@H](C(=O)NNC(=O)c2ccc(Br)cc2)C(C)C)c1  -12.3%
22. Cc1ccc(/C=C2/SC(=S)N(CCC(=O)NCCCN3CCOCC3)C2=O)cc1  -12.2%
23. COc1ccc(C(=O)OCC(=O)c2cc(C)n(CC3CCCO3)c2C)cc1[N+](=O)[O-] (configuration not stated)  -11.7%
24. COc1ccc(NS(=O)(=O)c2ccc3oc(SCC(N)=O)nc3c2)cc1  -11.7%
25. O=C(COc1cc(Cl)c(Cl)cc1Cl)NCCc1ccccn1  -11.6%
26. O=C(CSc1ncnc2sccc12)NC1CCS(=O)(=O)C1 (configuration not stated)  -11.1%
27. OCCC1CN(Cc2ccc3nsnc3c2)CCN1C1CCCC1 (configuration not stated)  -10%
28. CS(=O)(=O)N1CCN(C(=O)c2cc3ccccc3oc2=O)CC1  -9.85%
29. CC(C)c1ccc(/C=C/C(=O)NCCCN2CCOCC2)cc1  -9.62%
30. COc1ccc(Cl)cc1NC(=O)[C@@H]1CCCN1C(=O)c1cccs1  -9.55%
31. Cn1c(-c2ccccc2)c[n+]2c1CCCCC2  -9.16%
32. COc1ccc(C(=O)Nc2cccc(/C=C(/CCC(=O)O)c3nc4ccccc4s3)c2)cc1  -8.9%
33. Cn1c(=S)sc2ccc3ccccc3c21  -8.89%
34. CC1(C)O[C@@H]2[C@H](O1)[C@@H](COS(=O)(=O)O)O[C@H]2n1cnc2c(=O)[nH]cnc21  -8.78%
35. COC(=O)c1cc(S(=O)(=O)NC2CCN(Cc3ccccc3)CC2)cn1C  -8.61%
36. Cc1ccc(C)c(NC(=O)COC(=O)c2nn(C)c(=O)c3ccccc23)c1  -7.85%
37. Cc1nc2nc(COc3ccccc3)[nH]n2c(=O)c1Cc1ccccc1  -6.88%
38. COc1ccc(OCC(=O)N2CCN(C(=O)c3cccs3)CC2)cc1  -6.1%
39. COc1cccc(-n2c(=S)[nH]c3c(oc4ccccc43)c2=O)c1  -5.49%
40. NS(=O)(=O)c1ccc(CNC(=O)c2ccc(Cl)cc2[N+](=O)[O-])cc1  -4.62%
41. COc1ccc(C(=O)N[C@H](C(=O)NCc2ccccc2)C(C)C)cc1  -2.13%
42. CC(=NCc1ccco1)c1c(C(F)(F)F)[nH]n(-c2nc3ccccc3s2)c1=O  0.0675%
43. COc1cc(NS(=O)(=O)c2ccc(NC(=S)NC(=O)c3ccccc3)cc2)nc(OC)n1  1.17%
44. Nc1ccc([N+](=O)[O-])cc1  3.7%
45. O=C(COC(=O)C1CCCCC1)Nc1ccc([N+](=O)[O-])cc1  5.99%
46. O=C(O)CCCCCNc1ncnc2ccc(Br)cc12  6.38%
47. Brc1ccc2ncnc(NCc3cccnc3)c2c1  12.1%
48. CN(C)C(=S)N=c1ssc(=S)n1Cc1ccco1  13.6%

With `O=C(CSc1ncnc2sccc12)N1CCN(C(=O)c2cccs2)CC1` the inhibition was 87.3% (active).
With `COc1ccc(Nc2ncnc3ccc(Br)cc23)c(OC)c1` the inhibition was 72.3% (active).
For `CSc1nc(-c2ccccc2)nc(C(Cl)Cl)n1`, the inhibition was 86.3% (active).
With `COc1cc(OC)cc(C(=O)N[C@H](C(=O)Nc2nc3ccccc3[nH]2)C(C)C)c1` the inhibition was 67.8% (active).
For `C=CCOc1ccc(/C=C2\SC(=S)N(CCC(=O)O)C2=O)cc1`, the inhibition was 79.7% (active).
With `CCC(C)Cn1c(O)cc2nn(-c3nc4ccccc4s3)c(=O)c-2c1C` (configuration not stated) the inhibition was 92.2% (active).
With `O=c1oc2ccccc2cc1-c1cn(-c2ccccc2)c(=S)[nH]1` the inhibition was 65.9% (active).
With `COC(=O)Cc1[nH]n(-c2nc3ccccc3s2)c(=O)c1C(C)=Nc1ccc(OC)cc1` the inhibition was 80.1% (active).
With `CC(=O)OC1C2(CC3N4C(=O)C5(CO)SSC4(CC31O)C(=O)N5C)OC(C)C(C)(C)C2=O` (configuration not stated) the inhibition was 96.4% (active).
In the case of `Cc1ccsc1C(=O)OCC(=O)c1cc(C)n(CC2CCCO2)c1C` (configuration not stated), the inhibition is reported as 78.7% (active).
For `CCn1c(=O)c(=O)[nH]c2c(=O)oc3ccc(S(=O)(=O)Nc4ccc(OC)cc4)cc3c21`, the inhibition was 69% (active).
With `Cc1ccc(CCC(=O)Nc2ncc(Cc3cc(Cl)ccc3Cl)s2)o1` the inhibition was 78% (active).
In the case of `NC(=O)c1ccc(NC(=O)COC(=O)c2ccc([N+](=O)[O-])cc2)cc1`, the inhibition is reported as 61.8% (active).
With `O=C1/C(=C\c2ccc([N+](=O)[O-])cc2)CS(=O)(=O)C/C1=C/c1ccc([N+](=O)[O-])cc1` the inhibition was 71.1% (active).

Reference: PubChem BioAssay AID488862 (Broad Institute, 2010)
